Bioassay records: PubChem, National Center for Advancing Translational Sciences (NCATS)
IP6K1 inh: inhibitors of human IP6K1; IP6K1 kinase, ADP-Glo luminescence, 2 h; stronger effect = lower value; activity change, % (series mostly up to about 58 µM); actives 0.81% (n = 140,000); AID 1645851; in the data active = activity change below about -25%
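ADP-Glo luminescence measures ADP made by human IP6K1 during a 2 h RT reaction with ATP/IP6 (mix at 1.3 mM/130 uM); top library doses 57.5 and 19.1 uM final.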
SNCA expr inh: inhibitors of alpha-synuclein (SNCA) gene expression; HEK-293 SNCA-luciferase knock-in, luminescence, 24 h; Potency, µM (series often up to 57.2 µM), most hits filed as inhibitors; actives 0.17% (n = 140,000); AID 1671194; note: nearly all actives have a fitted effect of over 45% in size
KDM5B inhibitor: blocks human KDM5B histone demethylase activity; KDM5B demethylase, FDH-coupled NADH fluorescence (FDH is formaldehyde dehydrogenase); Potency, µM (titrated, usually from 57.7 µM), hits mostly inhibitors; actives 2.6% (n = 220,000); AID 1347165; note: nearly all actives have a fitted effect of over 70% in size
Target sequence (Q9UGL1 whole entry, looked up): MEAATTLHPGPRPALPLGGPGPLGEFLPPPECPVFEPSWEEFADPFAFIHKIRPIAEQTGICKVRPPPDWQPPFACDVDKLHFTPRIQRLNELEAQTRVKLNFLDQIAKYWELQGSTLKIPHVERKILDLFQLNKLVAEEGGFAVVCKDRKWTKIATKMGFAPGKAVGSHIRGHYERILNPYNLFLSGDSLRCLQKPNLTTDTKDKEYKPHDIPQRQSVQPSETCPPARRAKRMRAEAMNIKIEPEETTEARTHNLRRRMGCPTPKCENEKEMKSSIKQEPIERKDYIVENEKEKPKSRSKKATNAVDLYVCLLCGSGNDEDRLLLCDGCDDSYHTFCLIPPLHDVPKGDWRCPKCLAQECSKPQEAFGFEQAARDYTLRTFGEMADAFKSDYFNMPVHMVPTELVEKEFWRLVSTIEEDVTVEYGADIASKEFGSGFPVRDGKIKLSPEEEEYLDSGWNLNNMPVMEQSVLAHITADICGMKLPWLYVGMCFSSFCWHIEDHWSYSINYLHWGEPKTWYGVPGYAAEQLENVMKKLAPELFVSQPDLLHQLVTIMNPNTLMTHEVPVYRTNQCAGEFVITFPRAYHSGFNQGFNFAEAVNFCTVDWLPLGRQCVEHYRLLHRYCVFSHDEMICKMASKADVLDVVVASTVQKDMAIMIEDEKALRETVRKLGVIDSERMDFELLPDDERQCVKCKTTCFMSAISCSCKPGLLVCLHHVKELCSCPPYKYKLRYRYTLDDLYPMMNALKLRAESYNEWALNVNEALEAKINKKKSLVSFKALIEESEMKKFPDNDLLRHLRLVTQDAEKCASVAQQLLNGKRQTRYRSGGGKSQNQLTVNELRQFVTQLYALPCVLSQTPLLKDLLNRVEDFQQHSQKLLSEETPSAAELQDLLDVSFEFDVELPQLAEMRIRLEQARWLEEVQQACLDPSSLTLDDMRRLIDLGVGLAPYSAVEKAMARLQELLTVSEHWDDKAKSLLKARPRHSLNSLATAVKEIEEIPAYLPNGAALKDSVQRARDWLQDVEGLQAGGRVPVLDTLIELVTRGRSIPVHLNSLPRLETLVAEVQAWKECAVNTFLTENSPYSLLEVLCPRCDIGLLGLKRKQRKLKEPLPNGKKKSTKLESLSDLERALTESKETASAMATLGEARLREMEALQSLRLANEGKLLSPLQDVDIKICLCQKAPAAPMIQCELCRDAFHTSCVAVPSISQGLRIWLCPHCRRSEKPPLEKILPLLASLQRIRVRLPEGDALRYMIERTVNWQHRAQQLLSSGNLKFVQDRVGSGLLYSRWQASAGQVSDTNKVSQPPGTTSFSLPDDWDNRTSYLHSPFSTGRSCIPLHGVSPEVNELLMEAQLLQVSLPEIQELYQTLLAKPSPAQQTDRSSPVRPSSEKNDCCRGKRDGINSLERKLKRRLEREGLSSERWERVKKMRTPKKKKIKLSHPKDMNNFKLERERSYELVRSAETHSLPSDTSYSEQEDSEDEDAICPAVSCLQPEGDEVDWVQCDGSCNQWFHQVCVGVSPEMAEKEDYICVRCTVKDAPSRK
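Compound dilutions met 200 nM (final) KDM5BΔAP for 10 min at room temperature before substrate addition. The substrate mix held 12.5 µM H3K4me3 with cofactors 25 µM α-ketoglutarate and 50 µM Fe²⁺. NADH signal gain over 30 min defined activity.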
HEK293 viab: counter-screen for SNCA expression inhibitors: cell viability; Potency, µM (top dose mostly 57.1 µM), usual class: cytotoxic; AID 1671193; actives 0.12% (n = 150,000); HEK-293-SNCA-luc viability, GF-AFC fluorescence, 24 h; note: nearly all actives have a fitted effect of over 30% in size
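Cytotoxicity counterscreen: after 24 h compound treatment of genome-edited SNCA-luciferase HEK-293 cells, live-cell protease substrate GF-AFC read by fluorescence after 30 min; activity scaled between DMSO (0%) and medium-only (-100%), curves Hill-fitted.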
Each line names hits and unclear results; the compound was inactive in the other large screens. Shown are actives, neighbours in structure and some others; about 2.8% of the full set was active somewhere. Unless noted, calls come from the whole dose curve; as a rule, active = well fitted curve in the direction sought with a large enough effect; inconclusive = small, poorly fitted or top-dose-only effect, or another doubt; inactive = no such curve, though single readings can be large; an effect the other way counts as inactive or inconclusive.

O=C(c1ccccc1OCC1CCCN(Cc2ccc3[nH]ccc3c2)C1)N1CCCC1 (stereo unspecified)	none
CC[C@@H](C)[C@@H]1OC2(C=C[C@H]1C)C[C@@H]1C[C@H](C/C=C(\C)[C@H](O[C@H]3C[C@H](OC)[C@H](O[C@H]4C[C@H](OC)[C@H](NC(C)=O)[C@H](C)O4)[C@H](C)O3)[C@H](C)/C=C/C=C3\CO[C@H]4[C@H](O)C(C)=C[C@@H](C(=O)O1)[C@@]34O)O2 (stereo partly specified)	none (no result: SNCA expr inh, KDM5B inhibitor)
CCC(C(=O)NCc1nnc2c(-c3nc(C4CC4)no3)cccn12)c1ccccc1 (stereo unspecified)	KDM5B inhibitor 31.6µM
Cc1cc(-c2nc(-c3c(C)noc3C)cc3c2cc(C)n3CCN(C)C)ccn1	KDM5B inhibitor 35µM
CCCNC(C(=O)O)C(C)C (stereo unspecified)	none (no result: IP6K1 inh, SNCA expr inh, HEK293 viab)
O=C(NCc1ccc(F)cc1)c1ccc2nccn2c1	KDM5B inhibitor 28.2µM
CCc1c(C)cc(C(=O)N[C@@H]2[C@@H](Cc3ccccc3)[C@H]3OCC[C@@H]23)c(=O)n1C	KDM5B inhibitor 28µM
Cc1noc(C)c1-c1cc2c(cc(C)n2CCN(C)C)c(Nc2ccncn2)n1	KDM5B inhibitor 32µM
Cn1nccc1CN1CCC2(CC1)CC(=O)c1ccc(Cl)cc1O2	none
COc1cccc(-c2cc3c(=O)n(CCNC(=O)c4ccc(OC)c(F)c4)ccn3n2)c1	KDM5B inhibitor 20µM
CC(=O)Nc1cccc(-c2cc3c(ccn3C)c(C(=O)NCc3c(C)cc(C)[nH]c3=O)n2)c1	KDM5B inhibitor 14µM
N[C@@H](CO)c1nc(C2CCOCC2)nn1-c1ccccc1F	KDM5B inhibitor 25µM
CCOc1ccc(C2Cn3nnc(-c4nc(-c5cccc(C)c5)no4)c3CO2)cc1 (stereo unspecified)	KDM5B inhibitor 20µM
CCc1[nH]c2ccc(CNC(=O)C3CC(=O)Nc4ccccc43)cc2c1C (stereo unspecified)	none
COc1ccc(CCc2nc3nccc(-c4ccc5c(c4)OCCCO5)n3n2)cc1OC	KDM5B inhibitor inconclusive
O=C(c1ccn2nccc2c1)N1CCOCC1	KDM5B inhibitor 31.6µM
COc1ccc(OCc2nc(C3CN(C(=O)Cc4ccccc4F)C3)no2)cc1	none
CCc1noc(-c2cn(C3CCN(C(=O)C(C)Oc4ccccc4)CC3)nn2)n1 (stereo unspecified)	KDM5B inhibitor inconclusive
COc1ccc(CN2CCNc3cnc(OCc4cccnc4)cc3C2)cc1	KDM5B inhibitor 28µM
Cc1cn2nc(C(=O)Nc3ccc(F)cc3C)cc2c(N2CCSCC2)n1	KDM5B inhibitor 25µM, HEK293 viab inconclusive
CCCN1CCN(CCNC(=O)c2cn3ccnc(-c4ccc(OC)cc4)c3n2)CC1	KDM5B inhibitor 20µM
CCOc1ccccc1-c1nc(-c2nnn3c2COC(c2ccc(OC)cc2)C3)no1 (stereo unspecified)	KDM5B inhibitor 28µM
COc1ccccc1-c1cnc(Nc2cc(F)cc(N3CCOCC3)c2)c2c1CCO2	KDM5B inhibitor inconclusive
COc1cc(OC)cc(-c2onc(C)c2C(=O)NCCC(c2ccccc2)c2ccccc2)c1	KDM5B inhibitor 31.6µM
O=C(Nc1ccc(Cl)cc1)NC1CCSc2ccccc21 (stereo unspecified)	none (no result: IP6K1 inh, SNCA expr inh, HEK293 viab)
COCCNc1nc2cc(C(=O)N[C@@H]3CC[C@@H](N)C3)ccc2n1C	KDM5B inhibitor 22µM
Cc1nnc([C@@H]2CC(F)(F)CN2C(=O)COc2ccc(F)cc2)o1	SNCA expr inh inconclusive
COC(=O)c1sc(S(=O)(=O)Nc2ccc(F)c(F)c2)c(C(=O)OC)c1C	none (no result: IP6K1 inh, SNCA expr inh, HEK293 viab)
COc1ccc(OC)c(CN2CCCn3nc(C)c(-c4cccnc4N4CCOCC4)c32)c1	KDM5B inhibitor 12.6µM
O=[S+]([O-])(Nc1cccnc1)c1ccc2c(c1)OCCN(Cc1cccs1)C2	none
